Reference: PubChem BioAssay (NCATS)
Unmarked numbers belong to inactive results. Records with an inconclusive call do not appear. Where a call stands in place of a potency, no number is given. The source made the active and inactive calls. The call rests on the fitted dose curve; in most records, active means well fitted curve in the direction sought with a large enough effect; inconclusive means small, poorly fitted or top-dose-only effect, or another doubt; inactive means no such curve, though single readings can be large; an effect the other way counts as inactive or inconclusive. *1 amine or outer side, *2 acyl side, *3 side chain or, on linkers, in order; H or OH if unused. Where a SMILES comes first, the peptide text is derived from it. [ ]: non-standard residue; d: D form. X4 = CC(C)=CCc1cc(C(O)C(N[*:1])C(=O)[*:2])ccc1O

How the values were obtained:
[1] = target: Glutathione peroxidase 1 (Homo sapiens) (UniProt P07203); test: Primary qHTS Assay for Inhibitors of Recombinant Selenoprotein Glutathione Peroxidase 1 (GPX1) (AID 1845191); further: nearly all actives have a fitted effect of over 65% in size
Outline: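 GR-coupled readout: NADPH consumption tracked by fluorescence, ex 340/em 450 nm, at t=0 and after 15 min at RT. Final mix 10 nM GPX1, 1 mM GSH, 0.5 mM CHP, 0.5 mM NADPH, 100 nM GR, 0.01% BSA, following 30 min enzyme–compound preincubation.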

[2] = target: Phospholipid hydroperoxide glutathione peroxidase GPX4 (Homo sapiens) (UniProt P36969); test: Primary qHTS Assay for Inhibitors of Recombinant Selenoprotein Glutathione Peroxidase 4 (GPX4) (AID 1845192); further: nearly all actives have a fitted effect of over 65% in size; on activity change, negative = inhibition: series mostly up to about 50 µM
Outline: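 Steps: GPX4 plus compound, 30 min RT; add GR/GSH/NADPH master mix; start with cumene hydroperoxide; read 340/450 nm fluorescence at 0 and 15 min. Finals were 200 nM GPX4, 1 mM GSH, 0.5 mM CHP, 0.5 mM NADPH, 100 nM GR.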

[3] = target: Luciferin 4-monooxygenase (Photinus pyralis) (UniProt P08659); test: Primary firefly luciferase (FLuc) qHTS assay for identification of artifact compounds. (AID 1845220); further: nearly all actives have a fitted effect of over 60% in size; on activity change, negative = inhibition: series mostly up to about 54 µM
Outline: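 D-luciferin and ATP (10 uM each, final) in Tris acetate buffer pH 7.6 were incubated with compounds for 15 min at room temperature. The reaction was started with 10 nM Photinus pyralis luciferase and luminescence read after 5 min. Percent inhibition was fitted to a 4-parameter Hill equation.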

[4] = Primary fluorescence-based thiol-reactive (MSTI) qHTS assay for identification of artifact compounds. (AID 1845221); further: nearly all actives have a fitted effect of over 65% in size; further: potency means the concentration at half of the fitted maximal effect;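 on activity change, negative = thiol reactive: series mostly up to about 54 µM; thiol-reactive compounds lower the probe fluorescence signal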
Outline: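 First, 4 uM MSTI in 2% DMSO/PBS pH 7.4 was dispensed; next, compounds were added; then plates sat 1 h at room temperature without light. Finally, emission at 598 nm was recorded.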

[5] = test system: Nanoluciferase (engineered Oplophorus gracilirostris luciferase); test: Primary Nanoluciferase (NLuc) qHTS assay for identification of artifact compounds. (AID 1845222); further: series mostly up to about 54 µM
Outline: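 Diluted conditioned medium from NLuc-expressing S16 cells treated with compounds for 15 min at room temperature, then Nano-Glo substrate added; luminescence read after 5 min. Percent inhibition versus no-enzyme and DMSO controls fitted to 4-parameter Hill equation.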

[6] = Primary redox qHTS assay for identification of artifact compounds. (AID 1845223)
Outline: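 Redox-cycling detection via DTT (250 uM final) oxidation coupled to Amplex Red (25 uM)/HRP (250 mU/mL) in HBSS. 15 min preincubation plus 30 min after DTT, room temperature. Ex/Em 525/598 nm; 4-parameter Hill fit against DMSO and 10 uM DA3003.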

Glutathione peroxidase 1 (Homo sapiens), sequence (P07203 whole entry, looked up): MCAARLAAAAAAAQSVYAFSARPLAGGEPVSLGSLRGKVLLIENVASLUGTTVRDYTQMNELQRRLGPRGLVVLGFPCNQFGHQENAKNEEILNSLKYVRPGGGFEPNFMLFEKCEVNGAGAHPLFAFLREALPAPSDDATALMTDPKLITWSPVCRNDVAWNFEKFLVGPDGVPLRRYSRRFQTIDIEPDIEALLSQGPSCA
Phospholipid hydroperoxide glutathione peroxidase GPX4 (Homo sapiens), sequence (P36969 whole entry, looked up): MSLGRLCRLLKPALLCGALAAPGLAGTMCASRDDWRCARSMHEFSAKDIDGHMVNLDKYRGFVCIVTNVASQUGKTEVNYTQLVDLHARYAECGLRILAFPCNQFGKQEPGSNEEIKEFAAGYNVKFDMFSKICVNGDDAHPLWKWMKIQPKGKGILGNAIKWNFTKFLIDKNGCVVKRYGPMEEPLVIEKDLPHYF

For CCc1cc(CN2CC(C(=O)O)C2)sc1-c1noc(-c2ccc(Oc3ccccc3)cc2)n1, the Potency [1] was “inactive”, the Potency [2] was “inactive” and the Potency [3] was “inactive”. For the same compound, the Potency [4] was “inactive”, the Potency [5] was “inactive” and the Potency [6] was “inactive”.

In the case of CC1=C(C(=O)O)/C(=C\CO[C@@H]2O[C@H](CO)[C@@H](O)[C@H](O)[C@H]2O)C(OC(=O)/C=C/c2ccc(O)cc2)C1 (some centres undefined), the Potency [1] is reported as “inactive”, the Potency [2] is reported as “inactive” and the Potency [3] is reported as “inactive”. The Potency [4] was 4.62 µM (active), the Potency [5] was “inactive” and the Potency [6] was “inactive”.

For CC(=O)O[C@H]1C[C@@](O)(C(C)C)C2[C@@H](OC(=O)c3ccc(O)cc3)C[C@@]3(C)O[C@H]3C[C@]21C (some centres undefined), the Potency [1] was “inactive”, the Potency [2] was “inactive” and the Potency [3] was “inactive”. The Potency [4] was “inactive”, the Potency [5] was “inactive” and the Potency [6] was “inactive”.

In the case of C[C@@H]1O[C@@H](O[C@H]2[C@@H](OC(=O)[C@]34CCC(C)(C)CC3C3=CCC5[C@@]6(C)C[C@H](O)[C@H](O[C@@H]7O[C@H](C(=O)O)[C@@H](O)[C@H](O)[C@H]7O)[C@@](C)(C(=O)O)C6CC[C@@]5(C)[C@]3(C)CC4)OC[C@H](O)[C@@H]2O)[C@H](O)[C@H](O)[C@H]1O[C@@H]1OC[C@@H](O)[C@H](O)[C@H]1O (some centres undefined), the Potency [1] is reported as “inactive”, the Potency [2] is reported as “inactive” and the activity change, negative = inhibition [3] is reported as -6.45% [at 11.6 µM]. For the same compound, the activity change, negative = thiol reactive [4] was 118% [at 11.5 µM], the activity, negative = inhibition [5] was 0.813% [at 11.6 µM] and the redox activity (% of DA3003) [6] was 13% [at 11.5 µM].

In the case of C[C@]12C[C@@H](O)[C@@H]3C[C@@]1(O[C@@H]1O[C@H](CO)[C@@H](O)[C@H](O)[C@H]1O)[C@]3(COC(=O)c1ccccc1)C(=O)O2, the Potency [1] is reported as “inactive”, the Potency [2] is reported as “inactive” and the Potency [3] is reported as “inactive”. The Potency [4] was 13 µM (active), the Potency [5] was “inactive” and the Potency [6] was “inactive”.

With CC1=C2C(O)C(=O)OC(c3ccoc3)C2(C)CCC1O (centres undefined) the Potency [1] was “inactive”, the Potency [2] was “inactive” and the Potency [3] was “inactive”. The Potency [4] was “inactive”, the Potency [5] was “inactive” and the Potency [6] was “inactive”.

For COc1cc2c(cc1O)[C@H](c1ccc(O[C@@H]3O[C@H](CO)[C@@H](O)[C@H](O)[C@H]3O)c(OC)c1)[C@@H](CO)[C@](O)(CO)C2, the Potency [1] was “inactive”, the Potency [2] was “inactive” and the Potency [3] was “inactive”. The Potency [4] was 5.19 µM (active), the Potency [5] was “inactive” and the Potency [6] was “inactive”.

In the case of C=C[C@H]1[C@H](O[C@@H]2O[C@H](CO)[C@@H](O)[C@H](O)[C@H]2O)OC=C(C(=O)OC)[C@H]1CC(=O)O, the Potency [1] is reported as “inactive”, the Potency [2] is reported as “inactive” and the Potency [3] is reported as “inactive”. The Potency [4] was “inactive”, the Potency [5] was “inactive” and the Potency [6] was “inactive”.

With CC(C)=CCc1cc(C(O)C2NC(=O)CNC(=O)C(Cc3c[nH]c4ccccc34)NC(=O)C3CCCN3C(=O)CNC(=O)C(C(C)C)NC(=O)CNC2=O)ccc1O (centres undefined) (cyclo(G[X4]GVGPW); configuration not given here) the Potency [1] was “inactive”, the Potency [2] was “inactive” and the activity change, negative = inhibition [3] was -7.99% [at 11.6 µM]. For the same compound, the activity change, negative = thiol reactive [4] was 158% [at 11.5 µM], the activity, negative = inhibition [5] was -5.03% [at 11.6 µM] and the redox activity (% of DA3003) [6] was 10.2% [at 11.5 µM].

For CC(=O)O[C@@H]1c2c(C)coc2C(=O)[C@@]23O[C@@H]2CC[C@H](C)[C@@]13C, the Potency [1] was “inactive”, the Potency [2] was “inactive” and the Potency [3] was “inactive”. The Potency [4] was “inactive”, the Potency [5] was “inactive” and the Potency [6] was “inactive”.

For CCNC(=O)C1OC(n2cnc3c(N)nc(NCCc4ccc(CCC(=O)O)cc4)nc32)C(O)C1O (centres undefined), the Potency [1] was “inactive”, the Potency [2] was “inactive” and the Potency [3] was “inactive”. The Potency [4] was “inactive”, the Potency [5] was “inactive” and the Potency [6] was “inactive”.

For CC1(C)CC[C@]2(C(=O)O[C@@H]3O[C@H](CO)[C@@H](O)[C@H](O)[C@H]3O)CC[C@]3(C)C(=CCC4[C@@]5(C)C[C@@H](O)[C@H](O)C(C)(C)C5[C@H](O)C[C@]43C)[C@@H]2[C@@H]1O (some centres undefined), the Potency [1] was “inactive”, the Potency [2] was “inactive” and the Potency [3] was “inactive”. For the same compound, the Potency [4] was “inactive”, the Potency [5] was “inactive” and the Potency [6] was “inactive”.

With CC1(C)CC[C@]2(C(=O)O[C@@H]3O[C@H](CO)[C@@H](O)[C@H](O)[C@H]3O)CC[C@]3(C)C(=CCC4[C@@]5(C)CC[C@H](O[C@@H]6O[C@H](C(=O)O)[C@@H](O)[C@H](O)[C@H]6O)C(C)(C)C5CC[C@]43C)C2C1 (some centres undefined) the Potency [1] was “inactive”, the Potency [2] was “inactive” and the activity change, negative = inhibition [3] was 0.101% [at 11.6 µM]. For the same compound, the activity change, negative = thiol reactive [4] was 258% [at 11.5 µM], the activity, negative = inhibition [5] was 3.65% [at 11.6 µM] and the redox activity (% of DA3003) [6] was 15.1% [at 11.5 µM].

With C[C@@H]([C@@H](O)c1ccc(O)cc1)N1CCC(O)(c2ccccc2)CC1 the Potency [1] was “inactive”, the Potency [2] was “inactive” and the Potency [3] was “inactive”. For the same compound, the Potency [4] was “inactive”, the Potency [5] was “inactive” and the Potency [6] was “inactive”.

With CCC(C)C(=O)OC1CC(C)C=C2C=CC(C)C(CCC(O)CC(O)CC(=O)O)C21 (centres undefined) the Potency [1] was “inactive”, the Potency [2] was “inactive” and the Potency [3] was “inactive”. The Potency [4] was “inactive”, the Potency [5] was “inactive” and the Potency [6] was “inactive”.

With OC[C@H]1O[C@@H](Oc2ccccc2)[C@H](O)[C@@H](O)[C@@H]1O the Potency [1] was “inactive”, the Potency [2] was “inactive” and the Potency [3] was “inactive”. For the same compound, the Potency [4] was 21.2 µM (active), the Potency [5] was “inactive” and the Potency [6] was “inactive”.

For C=C1C(=O)O[C@H]2C1[C@H](OC(=O)/C(=C/CO)COC(=O)/C(C)=C/CO)CC(=C)[C@@H]1CC(=O)[C@@H](C)[C@@H]12 (some centres undefined), the Potency [1] was “inactive”, the Potency [2] was “inactive” and the Potency [3] was “inactive”. The Potency [4] was “inactive”, the Potency [5] was “inactive” and the Potency [6] was “inactive”.

For C=C[C@@](C)(O)CC/C=C(\C)C(=O)O[C@@H]1[C@@H]2O[C@]2(C)[C@H]2[C@H](O[C@@H]3O[C@H](CO)[C@@H](O)[C@H](O)[C@H]3O)OC=C[C@@]12O, the Potency [1] was “inactive”, the Potency [2] was “inactive” and the Potency [3] was “inactive”. The Potency [4] was “inactive”, the Potency [5] was “inactive” and the Potency [6] was “inactive”.

For C=C[C@@H]1[C@H](O[C@@H]2O[C@H](CO)[C@@H](O)[C@H](O)[C@H]2O)OC=C(C(=O)O)[C@H]1CCOC(=O)/C=C/c1ccc(O)c(O)c1, the Potency [1] was “inactive”, the Potency [2] was “inactive” and the Potency [3] was “inactive”. The Potency [4] was 1.3 µM (active), the Potency [5] was “inactive” and the Potency [6] was “inactive”.
